ELG1 genotox – qHTS screen for small molecules that induce genotoxicity in human embryonic kidney (HEK293T) cells expressing luciferase-tagged ELG1; HEK293T ELG1-luciferase reporter, luminescence, 16 h; 330,000 compounds, 1.3% hits; AID 504466, 2011; Potency, µM (doses to about 46 µM), actives largely listed as activators; further: nearly all actives have a fitted effect of over 60% in size
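Genotoxic stress is detected as increased luminescence from luciferase-tagged ELG1 in HEK293T cells, measured with ONE-Glo after a 16 hr treatment at 37 °C.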
FLuc counter – qHTS profiling assay for firefly luciferase inhibitor/activator using purifed enzyme and Km concentrations of substrates (counterscreen for miR-21 project); Luciferin 4-monooxygenase (Photinus pyralis), P08659; purified FLuc, Km substrates, luminescence inhibition; Potency, µM (doses to about 57.5 µM), actives largely listed as inhibitors; 360,000 compounds, 6.9% hits; AID 588342, 2011; further: nearly all actives have a fitted effect of over 55% in size
Target sequence (P08659 whole entry, looked up): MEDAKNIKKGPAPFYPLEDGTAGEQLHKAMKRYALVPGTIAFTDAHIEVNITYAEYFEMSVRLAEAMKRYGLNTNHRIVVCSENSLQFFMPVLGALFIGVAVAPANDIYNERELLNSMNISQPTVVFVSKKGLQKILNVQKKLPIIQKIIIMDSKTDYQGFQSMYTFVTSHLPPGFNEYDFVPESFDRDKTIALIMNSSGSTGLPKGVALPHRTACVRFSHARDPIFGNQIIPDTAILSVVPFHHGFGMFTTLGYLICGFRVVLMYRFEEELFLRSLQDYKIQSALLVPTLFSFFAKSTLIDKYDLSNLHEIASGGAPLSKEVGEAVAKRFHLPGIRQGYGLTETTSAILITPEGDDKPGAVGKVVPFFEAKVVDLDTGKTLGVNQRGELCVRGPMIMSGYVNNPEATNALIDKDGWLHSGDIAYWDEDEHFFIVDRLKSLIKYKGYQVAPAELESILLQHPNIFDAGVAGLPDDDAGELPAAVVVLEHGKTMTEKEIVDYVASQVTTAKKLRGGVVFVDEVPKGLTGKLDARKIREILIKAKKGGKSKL
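Biochemical qHTS of compounds, final roughly 60 µM downward over six points, against 10 nM purified firefly luciferase using Km concentrations of substrates (10 uM D-luciferin, 10 uM ATP) in Tris acetate pH 7.5 buffer; luminescence output.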
SMN2 splice up – qHTS Assay for Enhancers of SMN2 Splice Variant Expression; AID 1458, 2008; 210,000 compounds, 2.8% hits; Potency, µM (titrated, usually from 46.1 µM), usual class: activators; HEK293 SMN2-luciferase splicing reporter, luminescence, 30-36 h; further: nearly all actives have a fitted effect of over 55% in size
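HEK293 cells carry an SMN2 minigene-luciferase reporter in which exon 7 inclusion puts luciferase in frame. Cells were seeded at 2000 cells/well, attached for 10-12 hours, then exposed to compounds for 30-36 hours at 37C before ONE-Glo luminescence.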
NPC1 promoter act – qHTS Assay for NPC1 Promoter Activators. 320,000 compounds, 2.4% hits. Potency, µM (titrated, usually from 9.22 µM), usual class: activators. Huh7 NPC1 promoter luciferase reporter, 24 h; further: nearly all actives have a fitted effect of over 60% in size
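In 1536-well qHTS, Huh7 cells harboring an NPC1 promoter–luciferase construct received compound for 24 h; activation was quantified by luminescence following luciferase reagent addition.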
Rab9 promoter act – qHTS Assay for Rab9 Promoter Activators; Huh7 Rab9 promoter-luciferase reporter, luminescence, 24 h; Potency, µM (titrated, usually from 9.22 µM), usual class: activators; 320,000 compounds, 2.8% hits; AID 485297, 2010; further: nearly all actives have a fitted effect of over 60% in size
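Quantitative HTS format; Huh7 Rab9-luciferase reporter cells (1500/well) receive compound 2 h post-plating, incubate 24 h at 37 °C, then get luciferase reagent for 10 min before luminescence reading.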
p53 reactivator – qHTS assay for re-activators of p53 using a Luc reporter | H1299 p53-A138V BP100-luciferase reporter, luminescence, 24 h | Potency, µM (highest dose often 92.2 µM), actives largely listed as activators | 320,000 compounds, 0.063% hits; further: nearly all actives have a fitted effect of over 45% in size
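H1299 (p53-null), stable ts p53-A138V + BP100-Luc; 1000 cells/well, Opti-MEM/10% FBS; cpd 4 pt, 1:5; 24 h, 37 deg C, 5% CO2; detection reagent 10 min RT; luminescence.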
Hits are given with their value; [ ] = another dose, or the depositor's remark. Sampled rows, rich in hits. Any-hit rate of the full collection: about 7.3%. The call rests on the fitted dose curve; in most records, active means well fitted curve in the direction sought with a large enough effect; inconclusive means small, poorly fitted or top-dose-only effect, or another doubt; inactive means no such curve, though single readings can be large; an effect the other way counts as inactive or inconclusive.

Screening Cc1ccc(C)n1-c1ccc(C(=O)Nc2ccccc2)cc1 returned ELG1 genotox inconclusive, FLuc counter 9.53µM, SMN2 splice up 12.6µM, NPC1 promoter act inactive, Rab9 promoter act inconclusive and p53 reactivator inconclusive.
`O=C(NCCN1CCCCC1)c1ccc(F)cc1Cl` gave ELG1 genotox inactive, FLuc counter inactive, NPC1 promoter act inactive and Rab9 promoter act inactive.
Screening Cc1cc(N2CCN(c3ccc(F)cc3)CC2)nc2cc(O)ccc12 returned ELG1 genotox inactive, FLuc counter inconclusive, SMN2 splice up inactive, NPC1 promoter act inactive, Rab9 promoter act inactive and p53 reactivator inactive.
O=C(N=Nc1c(O)n(Cc2ccccc2)c2ccccc12)c1ccncc1 was read as ELG1 genotox inactive, FLuc counter 23.9µM, NPC1 promoter act inactive, Rab9 promoter act inactive and p53 reactivator inactive.
Screening COc1ccc(NC(=O)/C=C/c2cccc(Br)c2)cn1 returned ELG1 genotox inactive, FLuc counter 13.5µM, NPC1 promoter act inconclusive, Rab9 promoter act inconclusive and p53 reactivator inactive.
`O=C(NCC(c1ccco1)N1CCN(c2ccccc2F)CC1)c1ccco1` (stereo unspecified) gave ELG1 genotox inactive, FLuc counter inactive, NPC1 promoter act inactive, Rab9 promoter act inactive and p53 reactivator inactive.
O=CC(=O)c1ccccc1 was read as ELG1 genotox inactive, FLuc counter inactive, SMN2 splice up inactive, NPC1 promoter act inactive, Rab9 promoter act inactive and p53 reactivator inactive.
CCCCc1nn2c(=O)cc(COC(=O)c3ccc(NC(=O)C4CCCCC4)cc3)nc2s1 was read as FLuc counter inactive.
CC(C)(C)n1ncc2c(=O)n(Cc3cc(F)c(F)cc3Cl)cnc21 was read as FLuc counter inactive.
Screening CCOc1ncccc1C(=O)Oc1ccc2c(c1)OCO2 returned ELG1 genotox inactive, FLuc counter inactive, SMN2 splice up inconclusive, NPC1 promoter act inactive, Rab9 promoter act inactive and p53 reactivator inactive.
Cc1ccc(NC2=C([N+](=O)[O-])CS(=O)(=O)C2)cc1 was read as ELG1 genotox inactive, FLuc counter 13µM, SMN2 splice up inactive, NPC1 promoter act inactive, Rab9 promoter act inactive and p53 reactivator inactive.
For COc1ccc(C(=O)N2CCC3(CCN(Cc4cc(C(F)(F)F)cc(C(F)(F)F)c4)CC3)CC2)cc1 the results were SMN2 splice up inactive.
For CCOC(=O)C1=C(O)/C(=C\c2cc(C)n(-c3ccc(F)cc3)c2C)N=C1C the results were ELG1 genotox inactive, FLuc counter inconclusive, SMN2 splice up inactive, NPC1 promoter act inactive, Rab9 promoter act inactive and p53 reactivator inactive.
COc1ccc(OC)c(C2c3c(oc4ccc(C)cc4c3=O)C(=O)N2CCCN(C)C)c1 (stereo unspecified) was read as FLuc counter inactive.
For CC(C)CCNC(=O)C(=O)Nc1c2c(nn1-c1ccc(Cl)cc1)CSC2 the results were FLuc counter inactive.
Screening O=C1C2C3C=CC(CC3)C2C(=O)N1c1ccc(Cl)cc1Cl (stereo unspecified) returned ELG1 genotox inactive, FLuc counter 15µM, NPC1 promoter act inactive and Rab9 promoter act inactive.
Screening Nc1c2c(nc3ccc(Br)cc13)N(C1CCCCC1)CC2 returned ELG1 genotox inactive, FLuc counter inconclusive, SMN2 splice up inactive, NPC1 promoter act inactive, Rab9 promoter act inactive and p53 reactivator inactive.
COc1ccccc1NC(=S)N1CCC(c2nc3cc(C)c(C)cc3[nH]2)CC1 was read as ELG1 genotox inactive, FLuc counter 13µM, SMN2 splice up inactive, NPC1 promoter act inactive, Rab9 promoter act inactive and p53 reactivator inactive.
`CCC(=O)c1ccc(CCCCCC(=O)O)s1` gave ELG1 genotox inactive, FLuc counter 9.5µM, NPC1 promoter act inactive, Rab9 promoter act inactive and p53 reactivator inactive.
`COc1ccc(C(=O)Nc2cccc(-c3cn4ccsc4n3)c2)c(OC)c1` gave FLuc counter 2.69µM.
`CCC(NC(=O)CCc1c(C)c2cc3c4c(oc3cc2oc1=O)CCCC4)C(=O)O` (stereo unspecified) gave ELG1 genotox inactive, FLuc counter 15µM, NPC1 promoter act inactive, Rab9 promoter act inactive and p53 reactivator inactive.
Screening COc1ccc(N=Nc2ccc(O)c3ncccc23)cc1 returned ELG1 genotox 4.6µM, FLuc counter inactive, NPC1 promoter act inactive, Rab9 promoter act inactive and p53 reactivator inactive.
CCOC(=O)c1c(C)[nH]c(C)c1C(=O)COC(=O)COc1ccc(Cl)c(C)c1 was read as ELG1 genotox inactive, FLuc counter inactive, NPC1 promoter act inactive, Rab9 promoter act inactive and p53 reactivator inactive.
`COc1ccc(N2CCN(C(=O)CS(=O)(=O)c3cccc4nsnc34)CC2)cc1` gave FLuc counter inactive.
`CCCCC/C=C\C/C=C\C/C=C\C/C=C\CCCCCC(=O)NCC(=O)O` gave SMN2 splice up inactive.
CC(=C/c1ccccc1)/C=N/NC(=O)c1ccc2nc[nH]c2c1 was read as ELG1 genotox inactive, FLuc counter 5.4µM, SMN2 splice up inconclusive, NPC1 promoter act inactive, Rab9 promoter act inactive and p53 reactivator inactive.
Cc1ccc2c(c1)c(=O)c(C(=O)c1ccncc1)cn2CC(=O)Nc1c(C)cccc1C was read as FLuc counter inactive.
For Fc1ccc(-c2nnc(NC3=NCCCCC3)o2)cc1 the results were ELG1 genotox inconclusive, FLuc counter 0.6µM, SMN2 splice up inactive, NPC1 promoter act inconclusive, Rab9 promoter act 0.089µM and p53 reactivator inactive.
Cc1cc(N)n2ncc(-c3ccc(F)cc3)c2n1 was read as ELG1 genotox 16µM, FLuc counter 11µM, SMN2 splice up inconclusive, NPC1 promoter act inconclusive, Rab9 promoter act 3.2µM and p53 reactivator inactive.
`Cc1cc(NC(=O)c2sc3ccccc3c2O)no1` gave ELG1 genotox 10µM, FLuc counter 9.5µM, NPC1 promoter act 1.6µM, Rab9 promoter act 3.2µM and p53 reactivator inconclusive.
For CCOC(=O)C(=CN=C(N)Nc1nc2ccccc2o1)C(=O)OCC the results were ELG1 genotox inconclusive, FLuc counter inactive, NPC1 promoter act inconclusive, Rab9 promoter act inconclusive and p53 reactivator inactive.
